Bioassay records: PubChem BioAssay, National Center for Advancing Translational Sciences (NCATS)
IL1B secr inh: inhibitors of inflammasome signaling (IL-1 beta secretion). THP-1 LPS/ATP IL-1B secretion, AlphaLISA, 16 h; hits give low values. activity change, % at 57.5 µM. hit rate 4.7% among 360,000; in the data active = activity change below about -50%; inconclusive = mostly about -30% to -49%
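THP-1 cells pretreated 1 hr with compounds (up to 57.5 uM final), then stimulated with LPS (250 ng/mL final) plus ATP (1.25 mM final); secreted IL-1B measured by AlphaLISA after 16 hr, decreased signal indicating inhibition.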
HT1080 IDH1KD tx: toxicity to HT-1080 IDH1 knockdown cells (counter line); hit rate 2% among 360,000; HT-1080 IDH1 knockdown viability, ATP luminescence, 48 h; Potency, µM (highest dose often 46.1 µM), actives largely listed as cytotoxic; AID 686971
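After a 2 h attachment period, IDH1KD HT-1080 cells took pin-transferred compound for 48 h at 37 °C; ATP-based luminescence after 10 min room-temperature reagent incubation reported viability.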
DT40 TDP1 CPT: DT40-hTDP1 cell growth loss with CPT. chicken DT40 Tdp1-/-;hTDP1 cells + 20 nM CPT, ATP luminescence, 48 h. Potency, µM (highest dose often 46.2 µM), most hits filed as inhibitors. hit rate 12% among 420,000. AID 686979; also: nearly all actives have a fitted effect of over 55% in size
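Chicken DT40 Tdp1-/- cells complemented with human TDP1, 400 cells/well, exposed to compounds plus 20 nM camptothecin for at least 48 h at 37 C; viability read as ATP content by CellTiter-Glo luminescence.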
HT1080NT lethal: kills 2HG-producing HT-1080-NT fibrosarcoma cells; HT-1080-NT fibrosarcoma viability, CellTiter-Glo ATP luminescence, 48 h; Potency, µM (series often up to 46.1 µM), usual class: cytotoxic; hit rate 1.6% among 360,000; AID 686970;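 also: NT is the 2HG producing partner of a matched IDH1 knockdown line; nearly all actives have a fitted effect of over 55% in size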
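Viability by CellTiter-Glo luminescence after 48 h compound exposure at 37C of HT-1080-NT cells (750/well, RPMI, 5% FBS). % activity scaled between DMSO wells and medium-only wells, then curve-fitted and categorized by curve class.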
DT40 TDP1 no CPT: qHTS for Inhibitors of human tyrosyl-DNA phosphodiesterase 1 (TDP1): qHTS in cells in absence of CPT | DT40 Tdp1-/- hTDP1 cells, no CPT, ATP luminescence, 48 h | AID 686978, 2013 | Potency, µM (doses to about 46.2 µM), usual class: inhibitors | hit rate 15% among 420,000; also: nearly all actives have a fitted effect of over 55% in size
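Compound effects on proliferation are scored in DT40 Tdp1-/-;hTDP1 cells in the absence of CPT. ATP levels (CellTiter-Glo luminescence) are recorded after a ≥48 hr, 37 °C incubation.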
ELG1 DNA repair: blocks ELG1-dependent DNA repair in HEK293T cells; HEK293T ELG1-luciferase reporter, luminescence, 16 h; DNA damage induced by 5-fluorouridine; Potency, µM (doses to about 46.1 µM), hits mostly inhibitors; hit rate 2.3% among 330,000; also: nearly all actives have a fitted effect of over 55% in size
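DMSO vehicle served as the neutral condition. Each well held 2,000 cells given 5-fluorouridine plus compound; after 16 hr at 37 °C/5% CO2, ONE-Glo was added and luciferase measured 30 min later.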
Hits are given with their value; n = inactive; u = inconclusive; x = no result shown; ! = not active in a repeat. Most compounds without a hit are left out; they make up all but 19% or so of the library. Unless noted, calls follow the shape of the dose curve; as a rule, active = well fitted curve in the direction sought with a large enough effect; inconclusive = small, poorly fitted or top-dose-only effect, or another doubt; inactive = no such curve, though single readings can be large; an effect the other way counts as inactive or inconclusive.

SMILES	IL1B secr inh	HT1080 IDH1KD tx	DT40 TDP1 CPT	HT1080NT lethal	DT40 TDP1 no CPT	ELG1 DNA repair
C[C@@H]1O[C@@H](O[C@@H]2C=C3CC[C@@H]4[C@H](CC[C@]5(C)[C@@H](c6ccc(=O)oc6)CC[C@]45O)[C@@]3(C)CC2)[C@H](O)[C@H](O)[C@H]1O	x	x	0.143µM	x	0.128µM	x
Cc1ccc(Cl)cc1N1CCN(C(=O)c2cn(C)c(=O)c3c2c2ccccc2n3C)CC1	-68.5	n	u	n	18.4µM	u
Cc1ccc(S(=O)(=O)N2CCCCC2)cc1NC(=O)Nc1ccc(Cl)cc1Cl	n	n	2.59µM	n	u	n
COC(=O)c1ccc(NC(=O)CSc2nc3ccc(N4C(=O)C5C6C=CC(C6)C5C4=O)cc3s2)cc1 (configuration not stated)	u	u	20.6µM	n	18.4µM	13µM
CC(C)n1c(/C=C/[C@H](O)C[C@H](O)CC(=O)O)c(-c2ccc(F)cc2)c2ccccc21	n	9.2µM	18.4µM	8.2µM	29.1µM	x
CCOc1ccc(Nc2c(S(=O)(=O)c3ccc(C)cc3)cnc3ccccc23)cc1	x	x	16.4µM	x	u	x
COC(=O)Nc1nc2ccccc2[nH]1	n	u	6.51µM	u	5.8µM	x
CCc1cccc(NC(=O)Cn2c(=O)oc3cc(S(=O)(=O)N4CCOCC4)ccc32)c1	n	n	23µM	n	15µM	u
COC(=O)[C@@H]1[C@H]2CC[C@@H](C[C@H]1OC(=O)c1ccccc1)N2C	x	x	n	x	n	x
Cc1ccc(S(=O)(=O)N2CCCCC2)cc1NC(=O)CSc1ncnc2ccccc12	-97.2	n	25.9µM	n	18.4µM	u
Cc1c(C(=O)NCc2ccc(Cl)c(Cl)c2)sc(=O)n1Cc1ccc(S(=O)(=O)N(C)C)cc1	n	u	8.2µM	n	14.6µM	x
OCCNc1c2c(nc3ccccc13)CCCC2	n	n	n	n	n	n
O=C(NCC1=C(c2cccc3ccccc23)C[C@@H]2CC[C@H]1N2Cc1ccco1)c1ccc([N+](=O)[O-])cc1	-61.5	u	20.6µM	u	18.4µM	x
COc1ccccc1S(=O)(=O)N(C)C[C@@H]1Oc2cc(C#CCC(C)C)ccc2S(=O)(=O)N([C@H](C)CO)C[C@@H]1C	u	n	u	n	u	x
Cc1nnc2n1-c1sc(CCc3ccc(CC(C)C)cc3)cc1C(c1ccccc1Cl)=NC2C (configuration not stated)	x	x	u	x	12µM	x
COc1ccc(-n2c(/C=C/c3ccc(O)c(O)c3)nc3ccccc3c2=O)cc1	u	n	u	n	18.4µM	18.3µM
COC(=O)C1=C(c2ccc(-c3ccccc3)c(F)c2)C[C@@H]2CC[C@H]1N2C(=O)N1CCC(C)CC1	n	u	7.31µM	u	4.61µM	u
Cc1ncoc1C(=O)NCC1=C(c2ccc(S(C)(=O)=O)cc2)C[C@@H]2CC[C@H]1N2CCOc1ccccc1	n	n	n	n	u	x
CCN(CC)c1ccc(CN2CC=C(c3ccc(F)cc3)CC2)cc1	n	u	18µM	u	18µM	n
O=C(NC(C(Cl)Cl)N1CCOCC1)c1ccccc1 (configuration not stated)	n	n	n	n	n	n
C[C@@H]1O[C@@H](O[C@@H]2C=C3CC[C@@H]4[C@@H](CC[C@]5(C)[C@H](c6ccc(=O)oc6)CC[C@@]45O)[C@@]3(C)CC2)[C@H](O)[C@H](O)[C@H]1O	x	x	0.282µM	x	u	x
C[C@@H]1[C@H]2Cc3ccc(O)cc3[C@]1(C)CCN2C	x	x	n	x	n	x
Cc1cc(OCC(=O)O)c2c3c(c(=O)oc2c1)CCCC3	n	n	n	n	n	n
CN(C)c1ccc(C2C3C=CC(C3)C2(C#N)C(=O)O)c(Br)c1 (configuration not stated)	n	n	n	n	n	n
O=C1NC(=O)C(=Cc2ccc(-c3ccc(S(=O)(=O)N4CCOCC4)cc3)o2)C(=O)N1	n	n	u	n	u	u
COc1ccc(NC(=O)C(=O)NNC(=O)C(C)Oc2ccc(Cl)cc2Cl)cc1 (configuration not stated)	n	n	n	n	u	n
COC(=O)C(O)(c1ccc(N(C)C)cc1)C(F)(F)F (configuration not stated)	n	n	n	n	n	n
Cc1cccc(OP(N)(=O)Oc2cccc(C)c2C)c1C	n	n	u	n	u	n
